Here are results for 38 compounds from PubChem BioAssay (NCATS).

Inconclusive results are not listed. Activity calls are given as the source filed them. Calls follow the shape of the dose curve; as a rule, active = well fitted cell-killing curve with a large enough effect; inconclusive = small, poorly fitted or top-dose-only effect; inactive = flat fitted curve, though single readings scatter.
% is scaled to controls: 0 for no effect and ±100 for the full control effect; potency is read from the fitted curve at half-maximal effect.

The assay in a line: qHTS assay to identify small molecule inhibitors of chordoma cells - UCH-2 (AID 1259356). The following applies: UCH-2 chordoma viability, CellTiter-Glo ATP luminescence, 48 h; series mostly up to 46.1 µM; activity change, negative = inhibition: at the top concentration.
`CC[C@H]1NC(=O)[C@@H](NC(=O)c2ncccc2O)[C@@H](C)OC(=O)[C@H](c2ccccc2)NC(=O)[C@@H]2CC(=O)CCN2C(=O)[C@H](Cc2ccccc2)N(C)C(=O)[C@@H]2CCCN2C1=O`: the “activity change, negative = inhibition” value is -3.13% (inactive). On the same count and under the same terms, the same measure for `NC(=O)c1ccc[n+]([C@@H]2O[C@H](COP(=O)([O-])OP(=O)(O)OC[C@H]3O[C@@H](n4cnc5c(N)ncnc54)[C@H](O)[C@@H]3O)[C@@H](O)[C@H]2O)c1`: 6.09% [at 20.6 µM] (inactive); for `CC1(C)S[C@@H]2[C@H](NC(=O)C3(N)CCCCC3)C(=O)N2[C@H]1C(=O)O`: 6.59% (inactive). Consider `C=CC(=O)O`, for which the “activity change, negative = inhibition” value was 5.8% (inactive). As for `Cc1cc(=O)c(C(=O)N[C@@H](C(=O)N[C@@H]2C(=O)N3C(C(=O)O)=C(CSc4nnnn4C)CS[C@H]23)c2ccc(O)cc2)c[nH]1`, the “activity change, negative = inhibition” value was -3.88% (inactive). Still for that read-out and setting: then `Cn1nnnc1SCC1=C(C(=O)O)N2C(=O)[C@@H](NC(=O)[C@H](O)c3ccccc3)[C@H]2SC1`, with -0.567% [at 20.6 µM] (inactive). As for `NCC[C@H](O)C(=O)N[C@@H]1C[C@H](N)[C@@H](O[C@H]2O[C@H](CN)[C@@H](O)[C@H](O)[C@H]2O)[C@H](O)[C@H]1O[C@H]1O[C@H](CO)[C@@H](O)[C@H](N)[C@H]1O`, the “activity change, negative = inhibition” value was -0.0749% (inactive). Take `CCCCCCCCCC(=O)NO`: the “activity change, negative = inhibition” value was -6.13% (inactive).

On to `C[N+]1(C)[C@@H]2CC(OC(=O)C(O)(c3cccs3)c3cccs3)C[C@H]1[C@@H]1O[C@@H]12` (stereo partly drawn), for which the “activity change, negative = inhibition” value is 5.76% (inactive).

As for `Cc1c(N)nc([C@H](CC(N)=O)NC[C@H](N)C(N)=O)nc1C(=O)N[C@H](C(=O)N[C@H](C)[C@@H](O)[C@H](C)C(=O)N[C@H](C(=O)NCCc1nc(-c2nc(C(=O)NCCCCN=C(N)N)cs2)cs1)[C@@H](C)O)[C@@H](O[C@@H]1O[C@@H](CO)[C@@H](O)[C@H](O)[C@@H]1O[C@H]1O[C@H](CO)[C@@H](O)[C@H](OC(N)=O)[C@@H]1O)c1cnc[nH]1`, the “activity change, negative = inhibition” value is -2.51% (inactive). Regarding `NC(=S)NS(=O)(=O)c1ccc(N)cc1`, the “activity change, negative = inhibition” value is 2.92% (inactive). Regarding `OC[C@H]1O[C@@](CO)(O[C@H]2O[C@H](CO)[C@@H](O)[C@H](O)[C@H]2O)[C@@H](O)[C@@H]1O`, the “activity change, negative = inhibition” value is 0.137% (inactive). Still for that read-out and setting: then `CC(C)Cc1ccc([C@@H](C)C(=O)NS(C)(=O)=O)cc1`, with -3.94% (inactive); and `CCCCCCCCCCCC(=O)OC[C@@H](O)C1OC[C@H](O)[C@H]1O` (stereo partly drawn), with 6.29% (inactive). For `CCC(O)c1ccccc1` (stereo not drawn), the “activity change, negative = inhibition” value was 8.52% (inactive). The same measure, in the same setting: then `NC(N)=NCC1COc2ccccc2O1` (stereo not drawn), with -3.02% (inactive). `CCCCCCCCCCCCCCCCCC[N+](C)(C)CCC[Si](OC)(OC)OC`: the “activity change, negative = inhibition” value is -0.844% (inactive). On to `C=CC[N@@+]12CC[C@@]34c5ccccc5N5/C=C6/[C@H]7C[C@H]8[C@@]9(CC[N@@+]8(CC=C)C/C7=C/CO)c7ccccc7N(/C=C(/[C@@H](C[C@@H]31)/C(=C\CO)C2)[C@H]54)[C@@H]69`, for which the “activity change, negative = inhibition” value is 7.04% [at 20.6 µM] (inactive).

For the compound `NC(=O)[C@@H]1C[C@]2(NC(=O)NC2=O)c2cc(F)ccc2O1`, the “activity change, negative = inhibition” value is -1.01% (inactive). `CN(CCO)CC(O)Cn1cnc2c1c(=O)n(C)c(=O)n2C` (stereo not drawn) (tested in a mixture with another compound): the “activity change, negative = inhibition” value was 4.44% (inactive).

For the compound `COC1=C(OC)C(=O)C(C/C=C(\C)CC/C=C(\C)CC/C=C(\C)CC/C=C(\C)CC/C=C(\C)CC/C=C(\C)CC/C=C(\C)CC/C=C(\C)CC/C=C(\C)CCC=C(C)C)=C(C)C1=O`, the “activity change, negative = inhibition” value is -0.47% (inactive). In the case of `CC(=O)OCC1=C(C(=O)O)N2C(=O)[C@@H](NC(=O)Cc3ccccc3)[C@H]2SC1`, the “activity change, negative = inhibition” value was 3.35% (inactive). Consider `CCCC(=O)O`, for which the “activity change, negative = inhibition” value was 12.4% (inactive). `COc1ccc(/C=N/NC(=O)c2ccncc2)c(C(=O)O)c1OC`: the “activity change, negative = inhibition” value was 2.88% (inactive). Regarding `CC(=O)N[C@@H]([C@@H](O)[C@H](O)[C@H](O)CO)[C@@H](O)CC(=O)C(=O)O`, the “activity change, negative = inhibition” value is 12.2% (inactive). Consider `NC(=O)OCC(O)COc1ccc(Cl)cc1` (stereo not drawn), for which the “activity change, negative = inhibition” value was 17.3% [at 20.6 µM] (inactive). Turning to `OC1OC[C@@H](O)[C@H](O)[C@@H]1O` (stereo partly drawn), the “activity change, negative = inhibition” value was 7.51% (inactive). Consider `O=C(O)[C@H]1CN(C/C=C/P(=O)(O)O)CCN1`, for which the “activity change, negative = inhibition” value was 0.679% (inactive).

For the compound `CCCC(=O)Nc1c(I)cc(I)c(CC(CC)C(=O)O)c1I` (stereo not drawn), the “activity change, negative = inhibition” value is 1.18% (inactive).

Take `O=C(OC[C@H]1O[C@@H](OC(=O)c2cc(O)c(O)c(OC(=O)c3cc(O)c(O)c(O)c3)c2)[C@H](OC(=O)c2cc(O)c(O)c(OC(=O)c3cc(O)c(O)c(O)c3)c2)[C@@H](OC(=O)c2cc(O)c(O)c(OC(=O)c3cc(O)c(O)c(O)c3)c2)[C@@H]1OC(=O)c1cc(O)c(O)c(OC(=O)c2cc(O)c(O)c(O)c2)c1)c1cc(O)c(O)c(OC(=O)c2cc(O)c(O)c(O)c2)c1`: the Potency is 16.4 µM (active). As to `O=C(O)[C@@H]1C[C@H](CP(=O)(O)O)CCN1`, the “activity change, negative = inhibition” value is 10.1% (inactive). As to `CO/N=C(\C(=O)N[C@@H]1C(=O)N2C(C(=O)O)=C(CSc3nnnn3C)CS[C@H]12)c1csc(N)n1`, the “activity change, negative = inhibition” value is -5% (inactive).

Regarding `CC/C=C\C/C=C\C/C=C\C/C=C\C/C=C\CCCC(=O)O`, the “activity change, negative = inhibition” value was -17.6% (inactive). The same measure, in the same setting: then `CC(C)=CCC/C(C)=C/CC/C(C)=C/CC/C=C(\C)CC/C=C(\C)CCC=C(C)C`, with 11% (inactive); and `N=C(N)c1ccc(/C=C/c2ccc(C(=N)N)cc2O)cc1`, with 2.14% (inactive); and `C=CC1=C(C(=O)O)N2C(=O)[C@@H](NC(=O)/C(=N\O)c3csc(N)n3)[C@H]2SC1` (stereo in doubt), with -0.459% (inactive). On the same count and under the same terms, the same measure for `C/C=C/C=C/C(=O)O`: 15.5% (inactive); for `CC(O)[C@@H]1NC(=O)[C@H](Cc2ccccc2)NC(=O)[C@H](C(C)O)NC(=O)[C@H](CCCCN)NC(=O)[C@H](Cc2c[nH]c3ccccc23)NC(=O)[C@H](Cc2ccccc2)NC(=O)[C@H](Cc2ccccc2)NC(=O)[C@H](CC(N)=O)NC(=O)[C@H](CCCCN)NC(=O)[C@@H](NC(=O)CNC(=O)[C@H](C)N)CSSC[C@@H](C(=O)O)NC(=O)[C@H](CO)NC1=O` (stereo partly drawn): 13.8% (inactive).
